In the supplement of paper PMC10849652:
Of roughly 7,900 targets only a part is listed; those with a hit were picked by preference. About 0.6% of all pairs of compound and target were hits. A number with no mark means an inactive call.

compound: CC1=C(SC2=C1C(=N[C@H](C3=NN=C(N32)C)CC(=O)N)C4=CC=C(C=C4)Cl)C; assay: log2 fold change, soluble protein after heating vs DMSO (PISA); higher = thermal stabilisation; K562 cells, 10 uM, 30 min; active = over 0.2 and 3.5 SD of the protein, either way, in both replicates (recomputed)
How it was run: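 Aliquots of K562 cells (2×10^6 cells/mL) treated with 10 μM compound for 30 min were heated for 3 min over 48°C-58°C. After pooling and extraction in PBS with 0.5% NP-40 at 4°C, soluble protein from a 21,000xg, 90 min spin was quantified by TMTpro 16plex LC-MS/MS with channel sums equalised. Thermal stability is expressed against control samples, from duplicates, as a log2 fold change.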

Chain of UniProt Q9H3M7 (Q9H3M7 whole entry, looked up): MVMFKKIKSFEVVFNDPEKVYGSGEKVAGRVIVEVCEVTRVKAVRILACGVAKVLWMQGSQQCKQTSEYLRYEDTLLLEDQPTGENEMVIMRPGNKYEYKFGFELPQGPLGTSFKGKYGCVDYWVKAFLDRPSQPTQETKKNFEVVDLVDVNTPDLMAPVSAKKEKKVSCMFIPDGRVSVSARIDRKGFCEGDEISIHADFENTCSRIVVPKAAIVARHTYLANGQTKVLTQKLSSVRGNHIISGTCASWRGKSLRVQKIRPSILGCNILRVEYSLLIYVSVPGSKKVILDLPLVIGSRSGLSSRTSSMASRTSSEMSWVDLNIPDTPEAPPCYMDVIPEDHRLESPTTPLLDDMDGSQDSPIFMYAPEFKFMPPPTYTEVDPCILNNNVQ
Chain of UniProt Q9UL33 (Q9UL33 whole entry, looked up): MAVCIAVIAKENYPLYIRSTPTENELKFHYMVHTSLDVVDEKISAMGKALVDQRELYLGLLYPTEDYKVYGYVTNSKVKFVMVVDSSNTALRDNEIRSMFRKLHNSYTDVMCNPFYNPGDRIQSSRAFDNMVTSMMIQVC
Chain of UniProt O43379 (O43379 whole entry, looked up): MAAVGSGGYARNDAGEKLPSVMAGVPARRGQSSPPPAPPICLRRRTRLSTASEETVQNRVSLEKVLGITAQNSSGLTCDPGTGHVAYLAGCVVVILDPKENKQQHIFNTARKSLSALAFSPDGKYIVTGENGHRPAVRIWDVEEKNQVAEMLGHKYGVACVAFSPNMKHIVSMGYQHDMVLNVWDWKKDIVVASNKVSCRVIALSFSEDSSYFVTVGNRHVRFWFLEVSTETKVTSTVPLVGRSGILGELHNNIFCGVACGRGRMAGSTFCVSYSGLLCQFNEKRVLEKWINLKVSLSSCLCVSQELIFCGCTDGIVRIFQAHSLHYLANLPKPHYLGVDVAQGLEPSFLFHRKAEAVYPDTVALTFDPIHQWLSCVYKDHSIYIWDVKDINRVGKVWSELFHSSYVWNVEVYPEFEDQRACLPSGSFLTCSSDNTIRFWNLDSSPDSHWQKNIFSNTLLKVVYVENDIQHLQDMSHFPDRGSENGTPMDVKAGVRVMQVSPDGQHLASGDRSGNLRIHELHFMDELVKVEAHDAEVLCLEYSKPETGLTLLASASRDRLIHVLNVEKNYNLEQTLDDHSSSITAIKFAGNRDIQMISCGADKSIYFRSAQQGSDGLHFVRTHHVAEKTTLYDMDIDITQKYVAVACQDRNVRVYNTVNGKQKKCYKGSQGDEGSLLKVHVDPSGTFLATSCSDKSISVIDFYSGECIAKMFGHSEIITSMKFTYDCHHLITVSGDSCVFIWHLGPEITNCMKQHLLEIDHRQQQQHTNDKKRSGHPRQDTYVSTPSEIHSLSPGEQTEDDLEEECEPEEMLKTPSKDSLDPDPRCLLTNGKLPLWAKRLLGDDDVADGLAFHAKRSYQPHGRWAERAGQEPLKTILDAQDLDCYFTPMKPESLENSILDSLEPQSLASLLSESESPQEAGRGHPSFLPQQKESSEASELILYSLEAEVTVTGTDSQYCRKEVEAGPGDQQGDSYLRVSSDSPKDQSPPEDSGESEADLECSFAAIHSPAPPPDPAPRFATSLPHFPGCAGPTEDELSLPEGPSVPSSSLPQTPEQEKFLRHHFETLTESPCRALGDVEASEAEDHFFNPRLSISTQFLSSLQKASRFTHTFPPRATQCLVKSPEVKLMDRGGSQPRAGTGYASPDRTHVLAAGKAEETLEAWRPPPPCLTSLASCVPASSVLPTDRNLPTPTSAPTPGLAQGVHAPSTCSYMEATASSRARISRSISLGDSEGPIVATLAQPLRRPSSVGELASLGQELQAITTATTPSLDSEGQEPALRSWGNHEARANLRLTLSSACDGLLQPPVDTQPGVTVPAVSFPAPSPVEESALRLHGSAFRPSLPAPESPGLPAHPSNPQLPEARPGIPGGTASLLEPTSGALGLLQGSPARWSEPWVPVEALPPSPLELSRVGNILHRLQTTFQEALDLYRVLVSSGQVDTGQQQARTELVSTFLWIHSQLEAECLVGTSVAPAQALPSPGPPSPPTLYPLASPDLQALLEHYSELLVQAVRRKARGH
Chain of UniProt Q8IWV8 (Q8IWV8 whole entry, looked up): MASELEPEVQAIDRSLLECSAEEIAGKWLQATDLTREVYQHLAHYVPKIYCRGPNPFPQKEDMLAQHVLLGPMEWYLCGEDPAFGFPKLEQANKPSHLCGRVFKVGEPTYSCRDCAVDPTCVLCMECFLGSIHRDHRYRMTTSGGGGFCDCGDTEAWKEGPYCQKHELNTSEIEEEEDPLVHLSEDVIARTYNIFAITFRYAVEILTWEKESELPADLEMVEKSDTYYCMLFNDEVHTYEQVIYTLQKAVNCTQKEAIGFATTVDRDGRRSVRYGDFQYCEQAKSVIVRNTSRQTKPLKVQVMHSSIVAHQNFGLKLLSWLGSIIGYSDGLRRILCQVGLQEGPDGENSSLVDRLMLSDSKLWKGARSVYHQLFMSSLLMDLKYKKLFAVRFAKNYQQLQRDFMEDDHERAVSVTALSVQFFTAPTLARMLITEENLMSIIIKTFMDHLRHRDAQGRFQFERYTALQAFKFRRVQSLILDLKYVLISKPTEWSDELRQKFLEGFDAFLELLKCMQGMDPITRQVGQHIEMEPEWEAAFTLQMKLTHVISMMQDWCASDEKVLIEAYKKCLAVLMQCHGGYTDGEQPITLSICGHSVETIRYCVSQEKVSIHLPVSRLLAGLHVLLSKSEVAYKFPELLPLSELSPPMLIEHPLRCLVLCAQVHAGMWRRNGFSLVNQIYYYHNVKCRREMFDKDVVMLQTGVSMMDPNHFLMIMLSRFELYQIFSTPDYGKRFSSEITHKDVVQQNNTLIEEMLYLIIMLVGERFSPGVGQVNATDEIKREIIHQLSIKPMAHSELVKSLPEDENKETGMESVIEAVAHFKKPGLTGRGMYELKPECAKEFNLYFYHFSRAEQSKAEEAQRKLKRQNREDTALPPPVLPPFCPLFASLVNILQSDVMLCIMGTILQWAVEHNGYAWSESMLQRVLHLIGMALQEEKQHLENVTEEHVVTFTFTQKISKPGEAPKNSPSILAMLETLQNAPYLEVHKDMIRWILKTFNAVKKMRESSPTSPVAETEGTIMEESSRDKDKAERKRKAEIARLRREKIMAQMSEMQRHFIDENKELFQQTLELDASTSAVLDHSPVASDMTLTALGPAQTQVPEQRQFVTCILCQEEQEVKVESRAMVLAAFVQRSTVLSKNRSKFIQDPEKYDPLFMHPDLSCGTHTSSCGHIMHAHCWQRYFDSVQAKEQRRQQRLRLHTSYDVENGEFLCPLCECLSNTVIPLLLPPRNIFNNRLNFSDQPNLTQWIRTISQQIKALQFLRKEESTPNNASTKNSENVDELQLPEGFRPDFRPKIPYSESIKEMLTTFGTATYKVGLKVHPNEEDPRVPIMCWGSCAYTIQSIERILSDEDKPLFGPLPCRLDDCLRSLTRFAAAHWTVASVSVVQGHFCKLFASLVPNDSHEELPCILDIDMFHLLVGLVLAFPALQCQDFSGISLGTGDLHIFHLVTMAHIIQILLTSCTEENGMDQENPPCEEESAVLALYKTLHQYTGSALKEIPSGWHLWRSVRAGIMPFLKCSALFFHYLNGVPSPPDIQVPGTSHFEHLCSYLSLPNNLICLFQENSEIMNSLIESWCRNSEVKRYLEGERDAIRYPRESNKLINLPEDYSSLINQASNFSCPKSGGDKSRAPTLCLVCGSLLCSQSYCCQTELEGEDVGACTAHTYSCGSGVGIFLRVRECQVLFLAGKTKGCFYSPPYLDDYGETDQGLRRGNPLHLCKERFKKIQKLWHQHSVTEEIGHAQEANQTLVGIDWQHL
Chain of UniProt Q8N1B4 (Q8N1B4 whole entry, looked up): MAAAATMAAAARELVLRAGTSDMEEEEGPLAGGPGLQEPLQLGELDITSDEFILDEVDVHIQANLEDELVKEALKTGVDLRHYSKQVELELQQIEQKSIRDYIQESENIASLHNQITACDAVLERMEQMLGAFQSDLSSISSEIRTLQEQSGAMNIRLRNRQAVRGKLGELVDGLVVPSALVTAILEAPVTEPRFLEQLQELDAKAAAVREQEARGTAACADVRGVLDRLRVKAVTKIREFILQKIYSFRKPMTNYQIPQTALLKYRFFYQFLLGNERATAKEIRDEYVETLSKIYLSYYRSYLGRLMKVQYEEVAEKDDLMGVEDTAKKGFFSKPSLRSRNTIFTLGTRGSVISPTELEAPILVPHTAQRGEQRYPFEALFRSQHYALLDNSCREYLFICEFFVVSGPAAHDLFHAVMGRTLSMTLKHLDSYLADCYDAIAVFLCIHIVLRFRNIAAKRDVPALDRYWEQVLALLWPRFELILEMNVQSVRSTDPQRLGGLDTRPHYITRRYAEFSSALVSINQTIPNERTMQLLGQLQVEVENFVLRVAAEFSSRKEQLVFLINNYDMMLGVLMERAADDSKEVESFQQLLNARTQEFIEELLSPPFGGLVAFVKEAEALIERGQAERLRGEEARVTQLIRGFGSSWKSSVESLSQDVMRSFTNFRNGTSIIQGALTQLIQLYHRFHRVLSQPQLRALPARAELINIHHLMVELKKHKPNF
Chain of UniProt Q86SZ2 (Q86SZ2 whole entry, looked up): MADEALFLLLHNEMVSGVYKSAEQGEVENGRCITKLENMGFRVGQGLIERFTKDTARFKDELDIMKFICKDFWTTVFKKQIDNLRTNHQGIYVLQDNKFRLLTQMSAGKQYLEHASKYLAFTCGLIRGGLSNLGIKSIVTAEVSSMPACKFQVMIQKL
Chain of UniProt Q92890 (Q92890 whole entry, looked up): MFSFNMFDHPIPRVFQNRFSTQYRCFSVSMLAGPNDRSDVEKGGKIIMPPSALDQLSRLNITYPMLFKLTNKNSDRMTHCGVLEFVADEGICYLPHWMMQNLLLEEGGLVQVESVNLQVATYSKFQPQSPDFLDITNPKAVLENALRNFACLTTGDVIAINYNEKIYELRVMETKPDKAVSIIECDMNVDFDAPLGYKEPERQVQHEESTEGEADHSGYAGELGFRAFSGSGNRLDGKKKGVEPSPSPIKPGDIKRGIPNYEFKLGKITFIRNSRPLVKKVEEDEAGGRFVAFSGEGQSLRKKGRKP

| Target | log2 fold change |
| --- | --- |
| WDR75 (UniProt Q8IWA0) | -0.24 |
| WASHC2C, A0A096LPC5 | 0.012 |
| VDAC1 (UniProt P21796) | 0.008 |
| WDR37 isoform 2 (UniProt Q9Y2I8) | -0.06 |
| TMEM173 (UniProt Q86WV6) | 0.045 |
| WDR62 isoform 4 (UniProt O43379) | 0.027 |
| TRAPPC2L (UniProt Q9UL33) | -0.044 |
| TSG101 (UniProt Q99816) | 0.032 |
| TRIM28 (UniProt Q13263) | 0.029 |
| TUBA4A (UniProt C9JJQ8) | 0.036 |
| TOMM20 (UniProt Q15388) | 0.025 |
| TMTC3 (UniProt Q6ZXV5) | 0.019 |
| TXNIP (UniProt Q9H3M7) | 0.148 |
| TRMT10A (UniProt Q8TBZ6) | 0.028 |
| TUT4 (UniProt Q5TAX3) | -0.181 |
| WDR41 (UniProt Q9HAD4) | -0.08 |
| TRIM4 (UniProt Q9C037) | -0.014 |
| WDR43 (UniProt Q15061) | 0.027 |

| Target | log2 fold change |
| --- | --- |
| WAPL isoform 3 (UniProt Q7Z5K2) | 0.021 |
| TRAPPC6B (UniProt Q86SZ2) | 0.061 |
| TRIP10 (UniProt Q15642) | 0.005 |
| USP15 (UniProt Q9Y4E8) | 0.035 |
| XPOT (UniProt O43592) | 0.06 |
| XRCC6 (UniProt P12956) | 0.044 |
| WASHC3 (UniProt Q9Y3C0) | -0.022 |
| UFD1 isoform 1 (UniProt Q92890) | 0.038 |
| XPNPEP3 (UniProt Q9NQH7) | 0.018 |
| VPS52 (UniProt Q8N1B4) | 0.036 |
| WDR61 (UniProt Q9GZS3) | 0.04 |
| TOM1L1 (UniProt O75674) | 0.045 |
| USP3 (UniProt Q9Y6I4) | 0.143 |
| VPS50 (UniProt Q96JG6) | 0.055 |
| UBR2 (UniProt Q8IWV8) | 0.04 |
| USP14 (UniProt P54578) | 0.03 |
| XPO1 (UniProt O14980) | 0.053 |
| WRB (UniProt O00258) | -0.007 |
